PI5P4K alpha inh: qHTS for Inhibitors of phosphatidylinositol 5-phosphate 4-kinase (PI5P4K). PI5P4Kalpha enzyme, ADP-Glo luminescence, 60 min; active compounds read low. max response, %. Phosphatidylinositol 5-phosphate 4-kinase type-2 alpha (Homo sapiens), P48426. 330,000 tested, 1.2% active. AID 652105, 2013; active means max response of -50% or lower; inconclusive means between -30% and -50%; inactive means -30% or higher; further: value at the top dose of about 77 µM
Target sequence (P48426 whole entry, looked up): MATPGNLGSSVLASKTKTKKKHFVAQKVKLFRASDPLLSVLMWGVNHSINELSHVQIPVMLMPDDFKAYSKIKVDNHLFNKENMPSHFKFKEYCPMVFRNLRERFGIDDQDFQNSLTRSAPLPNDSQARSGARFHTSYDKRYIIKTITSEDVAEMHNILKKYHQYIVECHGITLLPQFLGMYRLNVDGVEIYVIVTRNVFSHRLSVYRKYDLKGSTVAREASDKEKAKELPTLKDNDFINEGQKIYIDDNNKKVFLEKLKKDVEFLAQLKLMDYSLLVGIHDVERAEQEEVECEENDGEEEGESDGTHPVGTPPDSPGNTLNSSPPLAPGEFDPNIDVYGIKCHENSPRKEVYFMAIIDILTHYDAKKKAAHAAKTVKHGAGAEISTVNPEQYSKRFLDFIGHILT
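ADP-Glo luminescence end-point read after a 60 min room-temperature kinase reaction of PI5P4Kalpha plus substrate, initiated with ATP at 5 microM final. Buffer: 0.038 M HEPES pH 7.4, EGTA, 0.1% CHAPS, 5% DMSO.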
USP1-UAF1 inh: Inhibitors of USP1/UAF1: Primary Screen. recombinant USP1/UAF1, Ub-Rhodamine cleavage fluorescence. Potency, µM (highest dose often 57.1 µM), inactives show at the highest dose activity change, negative = inhibition, most hits filed as inhibitors. 390,000 tested, 0.23% active. AID 743255, 2014; further: potency means the concentration at half of the fitted maximal effect; nearly all actives have a fitted effect of over 60% in size
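Step one: compound is pinned into 1nM USP1/UAF1 in HEPES pH 7.8 buffer with TCEP. Step two: 15 min room-temperature incubation. Step three: Ub-Rho (150nM final) starts cleavage, tracked by fluorescence over six one-minute reads.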
WRN helicase inh: qHTS for Inhibitors of WRN Helicase; AID 651768, 2012; WRN helicase unwinding, fluorescent forked duplex, kinetic; Bifunctional 3'-5' exonuclease/ATP-dependent helicase WRN (Homo sapiens), Q14191; 360,000 tested, 0.46% active; Potency, µM (titrated, usually from 114 µM), for inactives: at the highest dose activity change, negative = inhibition, hits mostly inhibitors; further: potency means the concentration at half of the fitted maximal effect; nearly all actives have a fitted effect of over 55% in size
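Kinetic red-fluorescence monitoring (525/598 nm) tracks WRN helicase activity after 100 nM fluorophore-quencher forked duplex and 2 mM ATP are added to 20 nM enzyme pretreated 15 min at room temperature with compound.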
PLK1 PBD inh: qHTS for Inhibitors of PLK1-PDB (polo-like kinase 1 - polo-box domain): Primary Screen. Plk1 PBD binding of FITC phosphopeptide, fluorescence polarization. Potency, µM, inactives show max response, negative = inhibition, most hits filed as inhibitors. 360,000 tested, 2.8% active; further: potency means the concentration at half of the fitted maximal effect; series mostly up to about 57 µM; nearly all actives have a fitted effect of over 65% in size
USP2a block: qHTS Assay for Inhibitors of Ubiquitin-specific Protease USP2a Using CHOP2 as the Reporter; Ubiquitin carboxyl-terminal hydrolase 2 (Homo sapiens), O75604; USP2 core, Ub-CHOP2 coupled fluorogenic reporter, 485/531; Potency, µM (highest dose often 38.3 µM), inactives show at the top dose activity change, negative = inhibition, hits mostly inhibitors; 330,000 tested, 0.01% active; AID 463254, 2010;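 further: potency means the concentration at half of the fitted maximal effect; plate controls were DMSO wells for no effect and full inhibition by NEM control for full effect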
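Cell-free coupled assay: 10nM USP2 core preincubated 30min RT with compound in Tris-HCl pH 8.0/CaCl2/CHAPS buffer, then 25nM Ub-CHOP2 and 25nM reporter substrate; fluorescence (Ex 485/Em 531) read after 60min RT, normalized to NEM inhibition, concentration-response curves fitted.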
TbPYK confirm: qHTS of Trypanosoma Brucei Inhibitors: Confirmatory Assay for Cherry-picked Compounds | shares compounds with PLK1 PBD inh | recombinant TbPYK, Kinase-Glo ATP luminescence | Potency, µM (top dose mostly 76.9 µM), for the others: at the highest dose activity change, negative = inhibition, usual class: inhibitors | 890 tested, 67% active; further: potency means the concentration at half of the fitted maximal effect; nearly all actives have a fitted effect of over 70% in size
TbPYK orthogonal: qHTS of Trypanosoma Brucei Inhibitors: Orthogonal Assay for Cherry-picked Compounds; recombinant TbPYK, ADP-Glo luminescence, 60 min; AID 720584, 2013; Potency, µM (highest dose often 76.9 µM), for inactives: at the top dose activity change, negative = inhibition, most hits filed as inhibitors; shares compounds with PLK1 PBD inh; 890 tested, 62% active; further: potency means the concentration at half of the fitted maximal effect; nearly all actives have a fitted effect of over 75% in size
The depositor's hits bear a star; ? = inconclusive; . = no result given; ! = not confirmed by another sample; [ ] = remark or other dose. Shown are actives, neighbours in structure and some others; about 3.3% of the full set was active somewhere. Unless noted, the call rests on the fitted dose curve; in most records, active means well fitted curve in the direction sought with a large enough effect; inconclusive means small, poorly fitted or top-dose-only effect, or another doubt; inactive means no such curve, though single readings can be large; an effect the other way counts as inactive or inconclusive. Unless noted, on the % scale 0 is the no-effect control and ±100 the full control effect.

SMILES | PI5P4K alpha inh | USP1-UAF1 inh | WRN helicase inh | PLK1 PBD inh | USP2a block | TbPYK confirm | TbPYK orthogonal
COc1cccc2cc(-c3nc(-c4cccs4)cs3)c(=O)oc12 | . | 19% | -12% | 18% | -2% | . | .
CC1(C)CC(=O)C(CSC(=O)c2ccccc2)C(=O)C1 | ? | -13% | -9% | 9.5µM* | . | 5.6µM* | 14µM*
O=C1Nc2ccccc2C(=O)C1(Cl)Cc1ccccc1 (stereo unspecified) | -29 | -19% | 45µM* | 1.2µM* | 1% | 3.2µM* | 13µM*
Cc1ccc(Cl)cc1NS(=O)(=O)c1ccc2oc(=O)c3ncn(C)c3c2c1 | . | -20% | . | . | . | . | .
CCC(=O)N(CC)C1=C(O)c2ccccc2C(=O)C1=O | ? | 25µM* | -29% | 24µM* | 0% | -98% | 25µM*
Cc1ccc(-c2cc(-c3ccccc3Cl)c(C#N)c(N)n2)o1 | ? | -10% | -26% | ? | -1% | . | .
O=C1C(=Cc2ccccc2O)SC(=S)N1CCCN1CCOCC1 | -69* | ? | -4% | 2.7µM* | . | 4µM* | 3.2µM*
Oc1c(CN2CCOCC2)cc(-c2ccccc2)cc1CN1CCOCC1 | -1 | -19% | 7% | -3% | 0% | . | .
COc1cc(C(=O)N/N=C/c2ccc3c(c2)c2ccccc2n3C)ccc1O | -18 | -8% | -7%[11.6 µM] | -4% | 1% | . | .
COc1cccc(NC(=O)c2oc3ccccc3c2NC(=O)c2ccc(OC(C)C)cc2)c1 | . | -1% | . | . | . | . | .
CC(=O)Nc1cccc(NC(=O)Cc2csc(COc3cccc(C)c3)n2)c1 | . | -20% | . | . | . | . | .
CCOc1ccc(CNC(=O)C2CCN(C(=O)c3sccc3-n3cccc3)CC2)cc1 | . | -24% | . | . | . | . | .
O=C1C(c2ccccc2)CN1Cc1ccccc1 (stereo unspecified) | 4 | . | 5%[57.1 µM] | -2% | . | . | .
Cc1ccccc1NC(=S)C1=C(O)c2sccc2N(C)S1(=O)=O | -22 | -24% | 0% | ? | 2% | . | .
O=C(C1CC(=O)N(c2ccc(F)cc2)C1)N1CCN(c2ccc(F)cc2)CC1 (stereo unspecified) | 3 | -5% | 2% | 0% | 1% | . | .
Cc1ccc(-n2nc3c(=O)n(C(C)C(=O)NCc4ccc(OC(C)C)cc4)nc(C)c3c2C)cc1 (stereo unspecified) | . | -10% | . | . | . | . | .
COc1ccccc1/C=N/NC(=O)c1ccc(=O)n(C)c1 | 2 | -2% | -36%[57.1 µM] | -8% | -1% | . | .
Cn1ncc(Br)c1C(=O)NC(=S)N1CCN(c2ccccn2)CC1 | 3 | -10% | 6% | 0% | -1% | 28µM* | 32µM*
O=C(Nc1nc2ccc(S(=O)(=O)N3CCCC3)cc2s1)c1ccccn1 | -8 | -9% | -9% | -16% | 5% | ? | ?
CC(C)c1ccc(C2CC(=O)N3CN(Cc4ccco4)CSC3=C2C#N)cc1 (stereo unspecified) | -21 | -21% | -7% | 27µM* | -1% | 0.14µM* | 0.45µM*
COc1cc(N=c2ssnc2Cl)cc(OC)c1OC | -69* | -9% | 56µM* | 0.95µM* | 7% | 3.5µM* | 6.3µM*
CCOc1cc(C2c3c(oc4ccccc4c3=O)C(=O)N2Cc2ccc3c(c2)OCO3)ccc1O (stereo unspecified) | . | -8% | . | . | . | . | .
C=CCNC(=S)NNC(=O)c1cccn(Cc2ccc(Cl)cc2Cl)c1=O | -1 | -13% | 9% | -16% | -2% | 0.89µM* | 2.8µM*
CCc1ccc(CNC(=O)Cn2nc(C)c3nn(-c4ccc(Cl)cc4)c(C)c3c2=O)cc1 | . | -5% | . | . | . | . | .
COc1cccc(C2CC(=O)Nc3c2c(=O)nc2c(C)cccn32)c1 (stereo unspecified) | . | -20% | . | . | . | . | .
SMILES | PI5P4K alpha inh | USP1-UAF1 inh | WRN helicase inh | PLK1 PBD inh | USP2a block | TbPYK confirm | TbPYK orthogonal
NS(=O)(=O)c1ccc(N=Nc2c[nH]c(=O)c(O)c2)cc1 | -63* | 28µM* | ? | ? | -14% | ? | -12%
CCCCN=Cc1c(C)[nH]n(-c2ccccc2)c1=S | -4 | -24% | 10% | -4% | 2% | . | .
O=C(O)c1ccc(S(=O)(=O)N[C@H](Cc2ccc(O)cc2)C(=O)O)cc1 | . | . | . | . | 1% | . | .
Cc1cccc(-c2nc(C)c(CCNC(=O)C(=O)Nc3cccc(Cl)c3C)s2)c1 | . | -32% | . | . | . | . | .
CC1(C)CC(=O)C(C(C2=C(O)CC(C)(C)CC2=O)c2ccc(Br)s2)C(=O)C1 (stereo unspecified) | -80* | -9% | 22µM* | 1.9µM* | 2% | 14µM* | 28µM*
O=C(NCCc1ccccc1Cl)c1ccc(Cn2c(=O)c3cccn3c3cccnc32)cc1 | . | -7% | . | . | . | . | .
O=C(c1ccccc1)c1cc(Cl)ccc1N1C(=O)C=CC1=O | -66* | -6% | 14µM* | 3µM* | -2% | 5µM* | 10µM*
Cc1sc2ccccc2[n+]1CC(=O)O | 5 | -9% | 50µM* | ? | 4% | 3.5µM* | 13µM*
Cc1ccc(/C=C/C(=O)NCCc2cccc(Cl)c2)o1 | ? | -13% | ? | 30µM* | 0% | 3.5µM* | 4µM*
Cc1sc2ncn(CC(=O)N(C)c3ccc(C(C)C)cc3)c(=O)c2c1S(=O)(=O)N1CCC(C)CC1 | . | -17% | . | . | . | . | .
COc1ccccc1CNc1nc2c(S(=O)(=O)c3ccccc3)nnn2c2ccc(Cl)cc12 | . | 14% | . | . | . | . | .
O=C1CCCC2=C1C(c1ccc(O)c(O)c1)c1c(ccc3ncccc13)N2 (stereo unspecified) | ? | -12% | -18%[11.6 µM] | ? | -3% | 0.11µM* | 1.6µM*
Cc1ccc2cc(CN(CC(C)C)C(=O)C3CCCO3)c(=O)[nH]c2c1 (stereo unspecified) | . | -15% | 6% | -8% | 0% | -20% | -28%
CCN1/C(=C2\C(=O)N(C)C(=S)N2C)C=Cc2ccccc21 | -29 | 1% | -1%[57.1 µM] | 0% | 2% | ? | ?
CCN(CC)c1ccc2nc3ccccc3[n+](CC)c2c1 | ? | -24% | ? | ? | ? | 32µM* | -1%
O=C(NCC1CCCO1)c1sc(=S)n2c1[nH]c(=O)c1ccc(C(=O)N3CCCCC3)cc12 (stereo unspecified) | . | -9% | -31% | -19% | 0% | ? | ?
CC(C)Sc1nc2c(c(=O)[nH]c(=O)n2C)n1Cc1ccc(Cl)cc1 | -17 | -14% | 2% | ? | -9% | 3.2µM* | 5µM*
